# Values joined by “and” are separate entries in the source; they are usually repeats but may differ in a detail not shown here. Equal entries are not always repeated. Some compounds were tested as several samples or in several runs, with calls that do not always agree. Active and inactive are the calls of the source. Rule as the data show it, unless noted: active = inhibition above about 80%; inactive = the rest.
# Columns and labels:
# [1] = sensitizers of A549 cells to miR-34 induction, primary screen, imaging, A549 dox-inducible miR-34, nuclei and caspase counts (AID 1347080;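 active = compounds whose cell count with miR-34 switched on is under 0.7 times the count with it off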); conditions: A549 miR-34 inducible, Hoechst nuclei count, 48 h
# [2] = survival rescue of mitochondrial mutant cells in low glucose, primary screen, MELAS cybrids, Rieske KO mouse fibroblasts, CellTiter-Glo (AID 1508586;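 active = mean z-score across replicates of 1.96 or higher in either the MELAS or the Rieske mutant cell line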;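 also: z relative to plate mean and SD of compound and empty wells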)
# [3] = LFS_MB_P medulloblastoma growth inhibition, cell-based, chromothripsis tumors, cisplatin or BGB combos (AID 1671449); conditions: LFS_MB_P medulloblastoma cells;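 also: cells exposed for 96 hours; 0% = vehicle DMSO and 100% = killing by high DMSO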
# [4] = HDN33 neuroblastoma growth inhibition, cell-based, chromothripsis tumors, cisplatin or BGB combos (AID 1671450); conditions: HDN33 neuroblastoma cells, stronger effect = higher value;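 also: cells exposed to compound for four days; 0% = vehicle DMSO and 100% = cell killing by high DMSO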
# [5] = ICB984 medulloblastoma cell growth inhibition, synergistic combos for chromothripsis tumors, cisplatin or BGB combos (AID 1671451; call rule not given here;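 also: cells exposed for 96 hours before readout; 0% = vehicle DMSO and 100% = killing by high DMSO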); conditions: ICB984 medulloblastoma cells, drug combinations, stronger effect = higher value
# [6] = LFS_MB_1R medulloblastoma cell growth inhibition, synergistic combos for chromothripsis tumors, cisplatin or BGB combos (AID 1671452); conditions: LFS_MB_1R medulloblastoma cells, stronger effect = higher value;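 also: cells exposed for 96 hours before readout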
# [7] = HTB85 osteosarcoma cell growth inhibition, synergistic combos for chromothripsis tumors, BGB or cisplatin IC20 combos (AID 1671453); conditions: HTB85 osteosarcoma cells, drug combinations, stronger effect = higher value;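 also: cells exposed for 96 hours before readout; 0% = vehicle DMSO and 100% = high DMSO killing control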
# [8] = CRL2098 osteosarcoma cell growth inhibition, synergistic combos for chromothripsis tumors, BGB or cisplatin IC20 combos (AID 1671454); conditions: CRL2098 osteosarcoma cells, drug combinations, stronger effect = higher value;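 also: cells exposed for 96 h before readout; 0% = vehicle DMSO and 100% = killing by high DMSO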
# [9] = HD-MB03 medulloblastoma cell growth inhibition, synergistic combos for chromothripsis tumors, BGB or cisplatin IC20 combos (AID 1671455; in the data active = inhibition above about 83%;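 also: 0% = vehicle DMSO and 100% = high DMSO as cytotoxic control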); conditions: HD-MB03 medulloblastoma cells, stronger effect = higher value
# [10] = UWB1.289 ovarian carcinoma cell growth inhibition, synergistic combos for chromothripsis tumors, BGB or cisplatin combos (AID 1671456); conditions: UWB1.289 ovarian carcinoma cells, stronger effect = higher value;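 also: cells exposed to compound for four days; 0% = vehicle DMSO and 100% = killing by high DMSO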
# [11] = LFS_MB_2R medulloblastoma cell growth inhibition, synergistic combos for chromothripsis tumors, cisplatin combos (AID 1671457); conditions: LFS_MB_2R medulloblastoma cells, stronger effect = higher value;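 also: cells exposed to compound for four days before readout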
# [12] = MDA-MB-436 breast carcinoma cell growth inhibition, synergistic combos for chromothripsis tumors, BGB or cisplatin combos (AID 1671458; call rule not given here;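 also: cells exposed for 96 hours; 0% = vehicle DMSO and 100% = killing by high DMSO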); conditions: MDA-MB-436 breast carcinoma growth inhibition, drug combinations, stronger effect = higher value
# [13] = UWB1.289_BRCA1 ovarian cancer growth, cell-based, BGB or cisplatin combinations (AID 1671459); conditions: UWB1.289 BRCA1 ovarian carcinoma, drug combinations, stronger effect = higher value
# [14] = human astrocyte viability loss, single and combined drugs, cytotoxicity control for chromothriptic childhood tumor combination screen, cell-based, BGB or cisplatin IC20 combos (AID 1671460); conditions: Human astrocytes, drug combinations, stronger effect = higher value;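 also: cells exposed to compounds for 96 hours before viability readout; 0% = vehicle and 100% = killing control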
# [15] = growth inhibition of BT084 medulloblastoma cells, cell-based, ICGC_MB145, cisplatin and BGB IC40 combos (AID 1671461); conditions: drug combinations, stronger effect = higher value;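 also: cells exposed to drugs for 96 hours; 0% = vehicle DMSO and 100% = high DMSO full killing control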
# [16] = growth inhibition of RCMB18 medulloblastoma cells, cell-based, cisplatin and BGB IC40 combos (AID 1671462); conditions: stronger effect = higher value;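 also: cells exposed to compound for four days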
# [17] = growth inhibition of CRL1545 osteosarcoma cells, cell-based, cisplatin and BGB IC20 combos (AID 1671464); conditions: stronger effect = higher value;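 also: cells exposed to compound for 96 hours before readout; 0% = vehicle DMSO and 100% = high DMSO killing control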
# [18] = hESC survival regulators, cell-based (AID 493140; call rule not given here;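 also: cells exposed to compounds for four days before counting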); conditions: human embryonic stem cell survival screen; stronger effect = higher value
# [19] = liver-stage malaria parasite growth inhibition, primary screen, cell-based, HepG2, luciferase luminescence, HepG2 viability (AID 624349; in the data active = parasite load remaining mostly below about 12%, no sharp cut-off; inactive = mostly above about 10%;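 also: 100% = mean of DMSO negative control wells on the same plate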); conditions: P. berghei liver stage in HepG2, luciferase luminescence, concentration not given here; parasite load remaining: stronger effect = lower value; viability: measured here: HepG2 viability without parasites
# [20] = stronger effect = lower value, cell number ratio, induced over uninduced
# [21] = measured here: relative caspase fold change +Dox/-Dox
# [22] = measured here: total cells with miR-34 induction, stronger effect = lower value
# [23] = measured here: total cells without miR-34 induction
# [24] = MELAS cybrid survival, CellTiter-Glo 48 h, stronger effect = higher value
# [25] = Rieske KO mouse fibroblast survival, CellTiter-Glo 72 h
# [26] = measured here: combination with BGB IC40, at 0.05 µM
# [27] = measured here: with BGB IC20 combination, at 0.5 µM
# [28] = measured here: with cisplatin IC20 combination, at 0.5 µM
# [29] = measured here: combination with cisplatin, at 0.5 µM
# [30] = measured here: combination with cisplatin, at 5 µM
smiles,measurement,setting,value
COc1ccc(CC(N)C(=O)NC2C(CO)OC(n3cnc4c(N(C)C)ncnc43)C2O)cc1 (stereo not drawn),fold change,[1]; [20],1 (inactive)
same,fold change,[1]; [21],0.403
same,cell count,[1]; [22],798
same,cell count,[1]; [23],796
same,z-score,[2]; [24],-0.998 (inactive)
same,z-score,[2]; [25],-2.06
same,inhibition,"[3]; at 0.5 µM, stronger effect = higher value",-25.1% (inactive) and 6.28% (inactive)
same,inhibition,"[3]; measured here: combination with BGB IC20, at 0.005 µM",7.23% and -8.63%
same,inhibition,"[3]; measured here: combination with BGB IC40, at 0.005 µM",-30.8% and -22.1%
same,inhibition,[3]; [26],-25.1% and 4.36%
same,inhibition,"[3]; measured here: combination with cisplatin, at 0.5 µM, stronger effect = higher value",-20.6% and 32.4%
same,inhibition,"[3]; measured here: combination with cisplatin, at 5 µM, stronger effect = higher value",120% and 124%
same,inhibition,"[4]; BGB combo, at 5 µM",100% and 99.9%
same,inhibition,[4]; at 0.5 µM,75.5% (inactive) and 96.4% (active)
same,inhibition,"[4]; cisplatin combo, at 5 µM",99.9% and 100%
same,inhibition,[4]; [27],78.8% and 94.9%
same,inhibition,[4]; [28],74% and 96.7%
same,inhibition,"[4]; single agent, at 5 µM",99.9% and 100%
same,inhibition,"[5]; BGB IC20 combo, at 0.005 µM",14.3% and 49.6%
same,inhibition,"[5]; BGB IC40 combo, at 0.005 µM",37% and 55.6%
same,inhibition,"[5]; BGB IC40 combo, at 0.05 µM",100%
same,inhibition,[5]; at 0.5 µM,-26.8% (inactive) and -23.9% (inactive)
same,inhibition,"[5]; cisplatin combo, at 0.05 µM",101% and 100%
same,inhibition,"[5]; cisplatin combo, at 0.5 µM",-24.2% and -19.9%
same,inhibition,"[5]; cisplatin combo, at 5 µM",-8.56% and -29.6%
same,inhibition,"[5]; measured here: 5 uM single agent, at 5 µM",-9.41% and -1.15%
same,inhibition,[6]; at 0.5 µM,31.4% (inactive) and 64.5% (inactive)
same,inhibition,[6]; [26],0.687% and -51.1%
same,inhibition,[6]; [29],59.4% and 79.7%
same,inhibition,[6]; [30],102% and 99%
same,inhibition,[7]; at 0.5 µM,82.9% (active) and 95.9% (active)
same,inhibition,"[7]; measured here: with BGB IC20, at 0.5 µM",84.1% and 96.2%
same,inhibition,"[7]; measured here: with BGB IC20, at 5 µM",100%
same,inhibition,"[7]; measured here: with cisplatin IC20, at 0.5 µM",80.8% and 96.9%
same,inhibition,"[7]; measured here: with cisplatin IC20, at 5 µM",99.9% and 100%
same,inhibition,"[7]; single agent, at 5 µM",100%
same,inhibition,[8]; at 0.5 µM,56.1% (inactive) and 91.8% (active)
same,inhibition,"[8]; measured here: combination with BGB at IC20, at 0.5 µM",67.8% and 88.9%
same,inhibition,"[8]; measured here: combination with cisplatin at IC20, at 0.5 µM",54.9% and 94.1%
same,inhibition,[9]; at 0.5 µM,87.7% (active) and 99.6% (active)
same,inhibition,"[9]; measured here: combo with BGB at IC20, at 0.5 µM",88.7% and 99.3%
same,inhibition,"[9]; measured here: combo with cisplatin at IC20, at 0.5 µM",91.5% and 99.7%
same,inhibition,[10]; at 0.5 µM,50% (inactive) and 83.6% (active)
same,inhibition,"[10]; measured here: inhibition with BGB combination, at 0.05 µM",-13.6% and -16.5%
same,inhibition,"[10]; measured here: inhibition with cisplatin combination, at 0.05 µM",-12.2% and -18.5%
same,inhibition,[11]; at 0.5 µM,29.8% (inactive) and 56.9% (inactive)
same,inhibition,[11]; [29],55.5% and 77.6%
same,inhibition,[11]; [30],108% and 104%
same,inhibition,[12]; at 0.5 µM,57.5% (inactive) and 76.7% (inactive)
same,inhibition,"[12]; measured here: BGB combination, at 0.5 µM",54.4% and 71.5%
same,inhibition,"[12]; measured here: BGB combination, at 5 µM",97.5% and 96%
same,inhibition,"[12]; measured here: cisplatin combination, at 0.5 µM",53% and 76.1%
same,inhibition,"[12]; measured here: cisplatin combination, at 5 µM",98.3% and 97.8%
same,inhibition,"[13]; BGB combination, concentration series, at 5 µM",117% and 113%
same,inhibition,[13]; at 0.5 µM,59% (inactive) and 95.4% (active)
same,inhibition,"[13]; cisplatin combination, concentration series, at 5 µM",117% and 111%
same,inhibition,[14]; at 0.5 µM,40.4% (inactive) and 94.2% (active)
same,inhibition,"[14]; measured here: combo with BGB IC20, at 0.5 µM",44.5% and 93.9%
same,inhibition,"[14]; measured here: combo with cisplatin IC20, at 0.5 µM",14.8% and 91.4%
same,inhibition,[15]; at 0.5 µM,25.7% (inactive) and 46.2% (inactive)
same,inhibition,"[15]; cisplatin combination, at 0.5 µM",43% and 48.9%
same,inhibition,"[15]; cisplatin combination, at 5 µM",88.5% and 94%
same,inhibition,"[15]; measured here: BGB IC40 combination 0.05 uM, at 0.05 µM",-4.12% and 46.7%
same,inhibition,"[15]; single agent, at 5 µM",105% and 104%
same,inhibition,[16]; at 0.5 µM,33.4% (inactive) and 51.8% (inactive)
same,inhibition,"[16]; cisplatin combo, at 5 µM",76% and 95.5%
same,inhibition,"[16]; measured here: BGB IC40 combination, at 0.05 µM",-32% and 8.46%
same,inhibition,[16]; [29],49.2% and 73.8%
same,inhibition,"[16]; single agent, at 5 µM",95.9% and 95.4%
same,inhibition,[17]; at 0.5 µM,86.2% (active) and 95.7% (active)
same,inhibition,[17]; [27],92.5% and 96.5%
same,inhibition,[17]; [28],82.6% and 95.3%
same,inhibition,"[17]; single agent, at 0.05 µM",-45.7% and -4%
same,inhibition,"[17]; single agent, at 5 µM",100% and 99.7%
Nc1nc(=S)c2ncn([C@@H]3O[C@H](CO)[C@@H](O)[C@H]3O)c2[nH]1,survival,[18],1.25 (inactive)
same,parasite load remaining,[19],64.1% (inactive) and 72.9% (inactive)
same,viability,[19],36.6% and 69.4%
same,fold change,[1]; [20],1.04 (inactive)
same,fold change,[1]; [21],1.52
same,cell count,[1]; [22],2980
same,cell count,[1]; [23],2870
same,z-score,[2]; [24],3.35 (active)
same,z-score,[2]; [25],-0.524

# — PubChem BioAssay
